# Assay outcomes deposited in PubChem BioAssay by several laboratories.
# Y pestis TopoI: Yersinia pestis topoisomerase I inhibitors, primary screen, biochemical, cleavage product accumulation, plate reader, single point | 360,000 compounds, 0.064% hits | activity, % at 10 µM | AID 504884, 2011 | Y. pestis Topo-I cleavage product accumulation; in the data active = activity above about 50%, passing the limit was not always enough
# PrP 5UTR inh: inhibition of PrP 5' UTR reporter expression | cell-based PrP 5' UTR mRNA reporter, plate reader | AID 488862, 2010 | inhibition, % (test concentration not listed) | 340,000 compounds, 0.35% hits; in the data active = inhibition above about 52%; note: 0 = median of the neutral control wells
# FBA Mtb inh: Mtb FBA enzyme inhibitors, primary screen, biochemical, fluorescence, strain H37Rv; inhibition, % at 1 µM; AID 588726, 2011; Fructose-bisphosphate aldolase (Mycobacterium tuberculosis (strain ATCC 25618 / H37Rv)), …; purified M. tuberculosis FBA, fluorescence read-out; 360,000 compounds, 2.3% hits;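 note: 0% = vehicle and 100% = reference inhibitor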
# Target sequence (P9WQA3 whole entry, looked up): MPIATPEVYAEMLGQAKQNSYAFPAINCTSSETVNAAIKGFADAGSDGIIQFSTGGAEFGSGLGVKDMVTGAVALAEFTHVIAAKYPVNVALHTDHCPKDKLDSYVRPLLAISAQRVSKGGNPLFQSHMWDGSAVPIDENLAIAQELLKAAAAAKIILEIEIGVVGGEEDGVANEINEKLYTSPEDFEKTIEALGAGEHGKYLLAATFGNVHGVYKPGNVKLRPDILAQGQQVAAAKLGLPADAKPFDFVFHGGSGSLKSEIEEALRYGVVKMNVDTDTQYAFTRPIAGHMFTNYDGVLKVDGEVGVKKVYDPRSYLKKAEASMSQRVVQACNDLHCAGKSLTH
# PrPC TRFRET: inhibitors of human cell surface prion protein PrPC, primary screen, cell-based, TR-FRET; TR-FRET read-out; inhibition, % at 13.8 µM; 370,000 compounds, 0.43% hits; AID 720596, 2013; in the data active = inhibition above about 24%; note: 0% = median of the test wells and 100% = reference compound wells
# GDH-TPI counter-1: GDH-TPI coupling enzyme inhibitors, primary screen, artefact control for M. tuberculosis FBA inhibitor project, biochemical, absorbance, full deck; GDH-TPI coupled enzyme counterscreen, NADH absorbance; inhibition, % at 4.8 µM; 360,000 compounds, 1.2% hits; AID 588335, 2011; in the data active = inhibition above about 30%;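 note: 0% = DMSO wells and 100% = wells lacking the enzyme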
# Mtb hypoxia rep: PubChem AID 1159583; 300,000 compounds, 0.1% hits; M. tuberculosis hypoxia-regulated fluorescent reporter, fluorescence; fluorescence inhibition, % (concentration not given with the values); in the data active = fluorescence inhibition mostly above about 23%, no sharp cut-off; inactive = mostly below about 17%
# Mtb FBA inh conf: M. tuberculosis aldolase blockers, biochemical, fluorescence, strain H37Rv, confirmation. 5,600 compounds, 78% hits. inhibition, % at 1 µM. purified M. tuberculosis FBA, fluorescence read-out. shares compounds with FBA Mtb inh;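 note: 0% = vehicle wells and 100% = reference inhibitor wells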
# GDH-TPI counter-2: GDH-TPI coupling enzyme inhibitors, artefact control for M. tuberculosis FBA inhibitor project, biochemical, fluorescence, high throughput; 5,600 compounds, 81% hits; inhibition, % at 1 µM; GDH-TPI coupled enzyme counterscreen; shares compounds with FBA Mtb inh; AID 652141, 2013; in the data active = inhibition above about 10%
# GDH-TPI DR: GDH-TPI coupling enzyme inhibitors, dose response, artefact control for M. tuberculosis FBA inhibitor project, biochemical, fluorescence, IC50; shares compounds with FBA Mtb inh; 170 compounds, 79% hits; GDH-TPI coupled enzyme assay, artifact counterscreen; AID 652145, 2013; IC50, µM; call rule not given here
# The depositor's hits bear a star; · = no result shown; + = active, no number. Shown are actives, neighbours in structure and some others; about 3.8% of the full set was active somewhere. Cut-off read from the data, not from the text of the source, unless noted: active = inhibition above about 27%; inactive = the rest.
SMILES,Y pestis TopoI,PrP 5UTR inh,FBA Mtb inh,PrPC TRFRET,GDH-TPI counter-1,Mtb hypoxia rep,Mtb FBA inh conf,GDH-TPI counter-2,others
CNC(=O)N(O)C1N(N=Cc2ccc(C)cc2)C(=S)SC1(C)C (stereo unspecified),·,·,·,·,·,17,·,·,
CCOC(=O)C1C2COc3ccccc3C2N2C(=O)N(c3ccc(OC)cc3)C(=O)[C@@]12C (stereo partly specified),·,·,·,·,·,6,·,·,
CC(C)(O)c1cc2ccc(C#Cc3ccsc3)cc2c(=O)o1,3,-27,50*,0,9,·,32*,31*,
COc1cc2c(cc1OC)C(C)N(C(=O)c1cc3c(s1)-c1c(C)cccc1OC3)CC2 (stereo unspecified),13,-39,31*,-4,12,·,139*,97*,
COc1cc(NC2c3ccccc3C(=O)N2Cc2ccccc2Cl)cc(OC)c1 (stereo unspecified),33,-6,3,10,5,1,·,·,
Cc1cc(NC(=O)c2cc(-c3ccc(C)s3)nc3ccccc23)no1,-1,-12,29*,2,11,6,+,180*,
Nc1ccccc1C(=O)NCCN1CCNC1=O,1,-30,93*,2,10,4,90*,77*,
O=C(NC1CCCCC1)c1cc(Cl)nc2ccccc12,6,-7,-2,2,9,3,·,·,
O=S1(=O)CCOCC(Cc2ccccc2)N1Cc1ccccc1F (stereo unspecified),·,·,·,·,·,8,·,·,
NC(=O)CC(NC(=O)OCc1ccccc1)C(=O)O (stereo unspecified),0,-9,1,0,0,·,·,·,
Cc1c(C)c2ccc(OC(C)C(=O)N3CC[C@@]4(O)CCCC[C@H]4C3)cc2oc1=O (stereo partly specified),3,5,96*,-9,16,·,+,+,
O=C(NN=Cc1ccco1)c1ccccn1,·,·,·,·,·,2,·,·,
COc1ccc(-c2c(C#Cc3ccsc3)c3cc(-c4ccc(C(N)=O)cc4)ccc3n2C)cc1,-12,-13,3,4,12,11,·,·,
c1ccc(CNc2nc(Oc3ccncc3)c3sccc3n2)cc1,2,·,39*,-7,2,·,+,+,
Cc1ccc2nc(-c3ccncc3)c(Nc3ccccc3)n2c1,16,-53,3,9,6,2,·,·,
CC(Oc1ccccc1)C(=O)N1CCN(c2ccc(N3CCOCC3)nn2)CC1 (stereo unspecified),5,-20,30*,0,-7,11,1,0,
CCOC(=O)C1CCN(C(=O)COC(=O)c2oc3ccc(OC)cc3c2C)CC1,0,·,40*,-1,-6,7,86*,47*,
Cc1csc(NC(=O)c2ccccc2O)n1,-3,-40,66*,1,21,·,99*,85*,
Cc1oc2c(O)c(O)ccc2c(=O)c1-c1ccccc1,-1,-11,1,1,27,10,·,·,
COc1cc2c(cc1OC)C(c1ccc(-c3cc(Cl)ccc3Cl)o1)=NCC2,-10,9,0,·,14,·,·,·,
O=C(NN=Cc1cn(-c2ccccc2)nc1-c1cccs1)c1ccncc1,·,·,·,·,·,10,·,·,
COC(=O)C1=CN(Cc2ccc(F)cc2)C=C(C(=O)OC)C1c1cc(OC)c(OC)c(OC)c1,10,-6,29*,-8,2,5,10,9,GDH-TPI DR=2.9*
CC(=O)Nc1ccc(C(=O)NN=Cc2cc(Br)cc(Br)c2O)cc1,·,·,·,·,·,4,·,·,
CCN(CC)c1ccc(C=NNC(=O)c2ccoc2C)cc1,·,·,·,·,·,3,·,·,
COC(=O)c1ccc(-c2ccc(CNCC(O)c3ccccc3)o2)cc1 (stereo unspecified),1,-15,36*,-1,14,4,126*,106*,
SMILES,Y pestis TopoI,PrP 5UTR inh,FBA Mtb inh,PrPC TRFRET,GDH-TPI counter-1,Mtb hypoxia rep,Mtb FBA inh conf,GDH-TPI counter-2,others
O=C(Nc1ccc(-c2nc3cccnc3s2)cc1)c1ccco1,2,1,29*,3,28,-3,10,-2,GDH-TPI DR=3.1*
Cc1c(OCC(=O)NCCCN2CCOCC2)ccc2c1oc(=O)c1ccccc12,18,-9,47*,-1,7,8,98*,68*,
CCOC(=O)c1cnc2sc3c(n2c1=O)CCCC3,6,-23,108*,23,23,·,53*,45*,
CC(=O)NN1C(=O)c2ccccc2NC1c1ccoc1 (stereo unspecified),2,-17,35*,0,-3,-2,38*,19*,
Cc1cc(C(=O)Nc2sc3c(c2C#N)CCC3)no1,1,-28,-4,-2,13,-4,·,·,
CCc1cc(=O)oc2cc(C)cc(OCC(=O)NCCCn3ccnc3)c12,4,-25,61*,-8,4,-1,+,+,
CC(C)CC(NC(=O)OC(C)(C)C)c1cn(C(Cc2ccc(O)cc2)C(=O)N2CCN(C(=O)OC(C)(C)C)CC2)nn1 (stereo unspecified),·,·,·,·,·,-3,·,·,
CCCN1CCN(CCCNC(=O)c2cc3c(=O)[nH]c4ccc(C)cc4c3s2)CC1,7,-21,53*,-5,6,0,91*,93*,
COC(=O)/N=C/c1c(NCc2ccccc2)nc2c(C)cccn2c1=O,3,-13,6,8,0,·,·,·,
Cc1nc2cc(-c3ccccc3)[nH]n2c(=O)c1C,-5,-57,33*,-3,6,2,95*,62*,
COC(=O)CN(c1ccccn1)S(=O)(=O)c1ccccc1,1,-3,37*,-7,17,10,115*,100*,
CN(C)CCCNC(=O)c1cccc(-c2ccc3nccn3c2)c1,-9,·,-1,-10,-8,·,·,·,
CSc1ccccc1NC(=O)COC(=O)c1ccccc1O,0,-21,2,-2,6,9,·,·,
COc1ccc(-c2nc(C(N)=O)c3[nH]c(=O)n(-c4cccc(C)c4)c3n2)c(OC)c1,29,4,4,2,16,10,·,·,
CCOC(=O)C1CCCN(C(=O)CCC(=O)Nc2ccc3nc(N4CCOCC4)cc(C)c3c2)C1 (stereo unspecified),17,-30,67*,-6,12,3,89*,69*,
c1ccc(-c2ccc(-c3ccccc3)[nH]2)cc1,-12,-97,64*,0,18,20,178*,163*,
